About 83,000 compounds went through this panel and 20% of them were active in at least one assay; those are over-represented in the sample as a whole.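 For each line, cells grew in 96-well plates with the test compound present at a single concentration for 48 hours.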 Activity calls are given as the source filed them. The calls were made as follows: active = growth percent below 10; inactive = the rest.
What follows are compounds tested on SF-268 CNS (assay: NCI-60 one-dose screen, 48 h (100 = growth as untreated, 0 = no growth, -100 = all killed)). Conditions: 10 µM unless noted.

SMILES | growth
C/C(CCC(=O)O)=N/Nc1ccc([N+](=O)[O-])cc1 | 72.3% (inactive)
Nc1nc2c(c3ncncc13)C(c1cccc(C(F)(F)F)c1)Cc1ncncc1-2 (stereo not given) | 45.8% (inactive)
COc1ccc(-c2nc(SCC(C)C)nc(Nc3ccc([N+](=O)[O-])cc3)c2C#N)cc1 | 93.2% (inactive)
Cn1c2c(cc(S(=O)(=O)c3ccccc3)c1=O)CCc1c-2cnn1-c1ccc(Cl)cc1 | 32.9% (inactive)
Nc1nc2c(c3cnccc13)C(c1cccc(Cl)c1)Cc1cnccc1-2 (stereo not given) | 20.7% (inactive)
CCCCCSc1ccc2nc(NC(=O)OCCC)sc2c1 | 55.2% (inactive)
CCCCCSc1ccc2nc(NC(=O)OCC)sc2c1 | 50.8% (inactive)
Cc1c(Cc2ccccc2)c(=O)oc2c(C)c(OCc3n[nH]c(=S)o3)ccc12 | 75.9% (inactive)
CCOC(=O)c1c(C)oc2ncnc(Nc3ccc(C(=O)NCCc4ccccc4)cc3)c12 | 74.1% (inactive)
COc1cc(/C=C/C(=O)c2ccc(F)cc2)ccc1OCCCCOc1cc2c(cc1OC)C(=O)N1CCCC1C=N2 (stereo not given) | -12.4% (active)
C=C(C)[C@@H]1CC[C@]2(COC(=O)c3ccccc3C(=O)O)CC[C@]3(C)[C@H](CC[C@@H]4[C@@]5(C)CCCNC(C)(C)[C@@H]5CC[C@]43C)[C@@H]12 | 73.2% (inactive)
O=C(CCCC(=O)Nc1ccc(Cn2nnc3cc(Cl)c(Cl)cc32)cc1)Nc1ccc(CN2N=NC3C=C(Cl)C(Cl)=CC32)cc1 (stereo not given) | 78.1% (inactive)
CCS(=O)(=O)OCCO[C@H]1Cc2cc3ccc(=O)oc3cc2OC1(C)C | 98.9% (inactive)
O=C1Nc2ccccc2/C1=C/c1cn(CC(O)Cn2cc(/C=C3\C(=O)Nc4ccccc43)c3ccccc32)c2ccccc12 (stereo not given) | -62% (active)
COC(=O)Nc1nc2ccc(C(=O)c3ccccc3N(C)C3COC3)cc2[nH]1 | 45.7% (inactive)
COC(=O)/C=C/c1cc(O)c2oc(-c3ccc(O)c(O)c3)c(C(=O)OC)c2c1 | 25.2% (inactive)
CC(C)OC(=O)[C@H](C)N[P@@](=O)(OC[C@@]1(C)O[C@@H](n2cc(F)c(N)nc2=O)C[C@@H]1O[P@](=O)(N[C@@H](C)C(=O)OC(C)C)Oc1ccccc1)Oc1ccccc1 | 54% (inactive)
COc1cc2ncnc(Nc3ccc4c(cnn4C(=O)Nc4ccccc4)c3)c2cc1OC | 97.2% (inactive)
Cc1nnc(/N=C2\NC(=O)/C(=C/C=C/c3ccccc3)S2)s1 | 51.9% (inactive)
COC(c1ccccc1)C(Br)C(=O)c1ccccc1 (stereo not given) | 108% (inactive)

SMILES | growth
O=C1c2ccccc2CCc2ccccc21 | 96.5% (inactive)
COc1cc2ncnc(-n3ncc4cc(NC(=O)Nc5ccccc5)ccc43)c2cc1OC | 21.7% (inactive)
COc1cc(-c2cc3cnccc3c3nc(N)c4ccncc4c23)cc(OC)c1OC | 49.4% (inactive)
COc1cc(OC)c(NC(=O)n2ncc3cc(Nc4ncnc5ccccc45)ccc32)cc1Cl | 87.4% (inactive)
COc1cc(OC)cc(-c2ccc(-c3ccc(C(=N)N)cc3)s2)c1 | -72.2% (active)
CC1(C)NCCC[C@]2(C)[C@H]3CC=C4[C@@H]5C[C@](C)(COC(=O)c6ccccc6C(=O)O)CC[C@]5(C)CC[C@@]4(C)[C@]3(C)CC[C@@H]12 | 60.7% (inactive)
Nc1ncn([C@@H]2O[C@H](CO)[C@@H](O)C2(F)F)c(=O)n1 | 65.4% (inactive)
CCOC(=O)c1cc(C(=O)c2ccc(Br)cc2)n2cc(C)cc(C)c12 | 97.2% (inactive)
Nc1nc2c(c3cnccc13)C(c1cccc(Br)c1)Cc1cnccc1-2 (stereo not given) | 20.3% (inactive)
O=C1/C(=C\c2cn(-c3nc(N4CCOCC4)nc(N4CCOCC4)n3)c3ccccc23)c2ccccc2N1c1c(Cl)cccc1Cl | 57.8% (inactive)
COc1cc2ncnc(-n3ncc4cc(NC(=O)Nc5ccc(Cl)c(C)c5)ccc43)c2cc1OC | 102% (inactive)
CC1=C[C@@H]2c3c(c(O)c(O)c4oc5cc(O)cc(O)c5c(=O)c34)[C@@H](c3cc(O)c(O)c4oc5cc(O)cc(O)c5c(=O)c34)[C@@H]2C(C)(C)C1 | 3.54% (active)
N=C(N)c1ccc(-c2ccc(-c3cc(Cl)cc(Cl)c3)s2)cc1 | -66.1% (active)
COc1cc2ncnc(-n3ncc4cc(NC(=O)Nc5ccc(Cl)c(Cl)c5)ccc43)c2cc1OC | -34.8% (active)
COC1=CC(c2ccc[nH]2)=N/C1=C\c1[nH]c(C)c(C(=O)CCCCC(=O)NC(C)(C)C)c1C | 60.2% (inactive)
CC1=NN(c2cccc(Cl)c2)C(=O)/C1=C\c1cn(-c2nc(N3CCOCC3)nc(N3CCOCC3)n2)c2ccccc12 | 95.4% (inactive)
O=C(Nc1ccccc1)Nc1ccc(Nc2ncnc3sc4c(c23)CCCC4)cc1 | 100% (inactive)
O=c1c(N=Nc2nccs2)c(-c2ccccc2)[nH]n1-c1nc(-c2ccccc2)cs1 | 32.3% (inactive)
CCOP1(=O)CC(C)=C(Cl)C(P(=O)(O)O)C1 (stereo not given) | 109% (inactive)
Cc1ccc(OCCn2ccc(=O)n(CCOc3ccc(Cl)cc3C(=O)c3cc(C)cc(C)c3)c2=O)cc1 | 49.7% (inactive)
